Test results published in the supplement of paper PMC9177965.
Where “and” joins values, the source holds several entries; their conditions need not be identical. Equal values may be shown once.

The molecules below were run on HT29 sg-Ctrl (RNF43 wildtype) (assay: cell viability activity relative to DMSO (negative = inhibition); higher = more viable cells (less growth inhibition)). Conditions: 5 µM; 96 h.
Procedure: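 Broad Repurposing Library primary screen at a single dose of 5 uM. HT29 sg-Ctrl and HT29 RNF43 G659fs CRISPR-edited isogenic cells were seeded at 2500 cells/well in 384-well plates in duplicate and treated for 96 h. Viability was read by CellTiter-Glo and reported as % activity relative to DMSO, with MG132 as the positive control (negative = growth inhibition).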

In order of falling cell viability activity:
1. C=C1CC[C@@H]2[C@](C)(CO)[C@H](O)CC[C@@]2(C)[C@@H]1C/C=C1/C(=O)OC[C@H]1O  -0.518%
2. Cc1ccccc1N(C)C(=O)c1ccc([S+]([O-])c2nccs2)c([N+](=O)[O-])c1 (configuration not stated)  -22.7%
3. CNc1nc(-c2ccc3c(N)n[nH]c3c2)cc(N2C[C@@H](C(=O)NC3CCCCC3)CC[C@H]2C)n1  -23%
4. O=P(O)(O)C(O)(Cn1ccnc1)P(=O)(O)O  -25.6%
5. CCOc1cc2ncc(C#N)c(Nc3ccc(OCc4cccc(F)c4)c(Cl)c3)c2cc1NC(=O)/C=C/CN(C)C  -28.1%
6. COc1ccc(-c2cc3nccn3c(Nc3ncccc3C(N)=O)n2)cc1OC  -32.6%
7. CCC(=O)N1CCN(c2ccc(-n3c(=O)ccc4cnc5ccc(-c6cnc7ccccc7c6)cc5c43)cc2C(F)(F)F)CC1  -34.6%
8. COc1cc2c(Oc3ccc(NC(=O)C4(C(=O)Nc5ccc(F)cc5)CC4)cc3F)ccnc2cc1OCCCN1CCOCC1  -37.8%
9. CC(C)(C)c1cc(NC(=O)Nc2ccc(-c3cn4c(n3)sc3cc(OCCN5CCOCC5)ccc34)cc2)no1  -40.7%
10. C=CCc1cccc(/C=N/NC(=O)CN2CCN(Cc3ccccc3)CC2)c1O  -42.7%
11. CCN1CCN(Cc2ccc(Nc3ncc(F)c(-c4cc(F)c5nc(C)n(C(C)C)c5c4)n3)nc2)CC1  -44.9%
12. Cc1csc(-c2nnc(Nc3ccc(Oc4ncccc4-c4ccnc(N)n4)cc3)c3ccccc23)c1  -46.6%
13. Nc1ccc2cc3ccc(N)cc3nc2c1  -47.4%
14. CN(C)CCN1C(=O)c2cccc3cc(N)cc(c23)C1=O  -47.7%
15. C=CC(=O)Nc1cc(Nc2nccc(-c3cn(C)c4ccccc34)n2)c(OC)cc1N(C)CCN(C)C  -50.6%
16. C#CCC(Cc1cnc2nc(N)nc(N)c2n1)c1ccc(C(=O)N[C@@H](CCC(=O)O)C(=O)O)cc1 (some centres not stated)  -61.7%
17. CCc1c2c(nc3ccc(O)cc13)-c1cc3c(c(=O)n1C2)COC(=O)[C@]3(O)CC  -63.3%
18. O=C(O)c1ccc[n+]([O-])c1  -67.1%
19. Cn1c(Nc2ccc(C(F)(F)F)cc2)nc2cc(Oc3ccnc(-c4ncc(C(F)(F)F)[nH]4)c3)ccc21  -67.4%
20. O=C(/C=C\n1cnc(-c2cc(C(F)(F)F)cc(C(F)(F)F)c2)n1)N1CC(F)(F)C1  -68%
21. C[C@@H](C(=O)O)c1ccc(-c2ccccc2)c(F)c1  -70.3%
22. Nc1ccccc1NC(=O)c1ccc(CNc2nccc(-c3cccnc3)n2)cc1  -77%
23. CC1=NN(c2ccc(C(=O)O)cc2)C(=O)/C1=C\c1ccc(-c2cc(C)c(C)cc2[N+](=O)[O-])o1  -79.6%
24. CCN(CC)CCOc1ccc(Nc2ncc3cc(-c4c(Cl)cccc4Cl)c(=O)n(C)c3n2)cc1  -80.3%
25. COc1ccc(-c2cc3c(C)nc(N)nc3n([C@H]3CC[C@H](OCCO)CC3)c2=O)cn1  -84.6%
26. COC(=O)C1=C(C)NC(C)=C(C(=O)OC2CCCN(Cc3ccccc3)C2)C1c1cccc([N+](=O)[O-])c1 (configuration not stated)  -85.6%
27. C1CCC(C(CC2CCCCN2)C2CCCCC2)CC1 (configuration not stated)  -89%
28. O=[N+]([O-])c1ccc2c(c1)S(=O)(=O)C=C2  -91%
29. CCCCNc1ncc2c(-c3ccc(CN4CCN(C)CC4)cc3)cn([C@H]3CC[C@H](O)CC3)c2n1  -91.1%
30. CC[C@H](CO)Nc1nc(NCc2ccc(-c3ccccn3)cc2)c2ncn(C(C)C)c2n1  -92.1%
31. C[C@H]1O[C@@H](O[C@H]2[C@@H](O)C[C@H](O[C@H]3[C@@H](O)C[C@H](O[C@H]4CC[C@@]5(C)[C@H](CC[C@@H]6[C@@H]5CC[C@]5(C)[C@@H](C7=CC(=O)OC7)CC[C@]65O)C4)O[C@@H]3C)O[C@@H]2C)C[C@H](O)[C@@H]1O  -93.4%
32. CSc1ccccc1Nc1nc(N2CCNCC2)nc2c(NCC3CC3)ncnc12  -94.6%
33. Cc1cc(Nc2ncc(Cl)c(Nc3ccccc3S(=O)(=O)C(C)C)n2)c(OC(C)C)cc1C1CCNCC1  -95%
34. CCN(CC)CCOc1ccc(C(=C(Cl)c2ccccc2)c2ccccc2)cc1  -97.9%
35. CCN(CC)CCNC(=O)c1c(C)[nH]c(/C=C2\C(=O)Nc3ccc(F)cc32)c1C  -99.2%

For `NC(=O)c1cnc(N[C@@H]2CCCC[C@@H]2N)nc1Nc1cccc(-n2nccn2)c1`, the cell viability activity was -34.2% and -41.6%.
For `C[C@H]1[C@H](OC(=O)CCC(=O)O)O[C@@H]2O[C@@]3(C)CC[C@H]4[C@H](C)CC[C@@H]1[C@@]24OO3`, the cell viability activity was -35.1% and -16.8%.
